# Compounds with a hit are over-represented: about 0.91% of the library has one in this group of screens.
# RECQ1 inh-1: RECQ1 (human) helicase inhibition; P46063; RECQ1 DNA unwinding, red fluorescence kinetic read; Potency, µM (series often up to 57.3 µM), for inactives: top-dose activity, negative = inhibition, hits mostly inhibitors; 240,000 compounds, 0.54% hits;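 note: plate controls were vehicle for no effect and no enzyme for full effect; nearly all actives have a fitted effect of over 30% in size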
#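 RECQ1T1 50 nM; forked duplex (20 bp + 30-nt ss tails) 200 nM, ATP 2 mM final; pH 8.0, 2 mM MgCl2, 2.5 ug/ml poly(dI-dC); 15 min compound preincubation; discontinuous kinetic read over 2 h at RT.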
# TRb-SRC2 inh: inhibitors of human thyroid hormone receptor beta-SRC2 interaction; Potency, µM (top dose mostly 106 µM), for the others: top-dose activity change, negative = inhibition, actives largely listed as inhibitors; 280,000 compounds, 0.065% hits; TRbeta-SRC2 peptide binding, fluorescence polarization; receptor liganded with 1 µM T3;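 note: plate controls were bound peptide for no effect and peptide without receptor for full effect; nearly all actives have a fitted effect of over 50% in size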
#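 Human TRb LBD (0.6 uM) plus Texas Red-labeled SRC2 peptide (20 nM), 1uM T3, 5% DMSO, 5 hr at ambient temperature. Decreased polarization (555/632 nm) flags inhibition; data normalized to free and bound peptide controls.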
# TR SRC2 fluor cs: alters Texas Red total fluorescence, flagging assay interference | TRb/SRC2 Texas Red total fluorescence interference | Potency, µM (highest dose often 106 µM), without a hit: top-dose fluorescence change, negative = quenching | 280,000 compounds, 0.29% hits; active = well fitted curve in either direction with a large enough effect; inconclusive = small, poorly fitted or top-dose-only effect; note: % is set by controls: 0 for no effect and ±100 for the full control effect
#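 Human TRβ ligand-binding domain (0.6 uM) and Texas Red SRC2 peptide (20 nM) in Tris buffer with 1 uM T3 and 5% DMSO were incubated with pinned compound for 5 hr at ambient temperature. Total fluorescence was computed as S + 2P (555/632 nm).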
# BLM helicase inh-1: inhibitors of human Bloom syndrome helicase BLM | Potency, µM (top dose mostly 56.1 µM), inactives show at the top dose activity change, negative = inhibition, usual class: inhibitors | AID 2528 | P54132 | 350,000 compounds, 0.2% hits | recombinant BLM DNA unwinding, fluorescence dequenching;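 note: plate controls were vehicle for no effect and no enzyme for full effect; nearly all actives have a fitted effect of over 35% in size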
# WRN helicase inh-1: WRN helicase (human) inhibition; Q14191; WRN helicase unwinding, fluorescent forked duplex, kinetic; Potency, µM (series often up to 114 µM), for inactives: at the highest dose activity change, negative = inhibition, most hits filed as inhibitors; 360,000 compounds, 0.46% hits; note: % is set by controls: 0 for no effect and ±100 for the full control effect; nearly all actives have a fitted effect of over 55% in size
# Target sequence (Q14191 whole entry, looked up): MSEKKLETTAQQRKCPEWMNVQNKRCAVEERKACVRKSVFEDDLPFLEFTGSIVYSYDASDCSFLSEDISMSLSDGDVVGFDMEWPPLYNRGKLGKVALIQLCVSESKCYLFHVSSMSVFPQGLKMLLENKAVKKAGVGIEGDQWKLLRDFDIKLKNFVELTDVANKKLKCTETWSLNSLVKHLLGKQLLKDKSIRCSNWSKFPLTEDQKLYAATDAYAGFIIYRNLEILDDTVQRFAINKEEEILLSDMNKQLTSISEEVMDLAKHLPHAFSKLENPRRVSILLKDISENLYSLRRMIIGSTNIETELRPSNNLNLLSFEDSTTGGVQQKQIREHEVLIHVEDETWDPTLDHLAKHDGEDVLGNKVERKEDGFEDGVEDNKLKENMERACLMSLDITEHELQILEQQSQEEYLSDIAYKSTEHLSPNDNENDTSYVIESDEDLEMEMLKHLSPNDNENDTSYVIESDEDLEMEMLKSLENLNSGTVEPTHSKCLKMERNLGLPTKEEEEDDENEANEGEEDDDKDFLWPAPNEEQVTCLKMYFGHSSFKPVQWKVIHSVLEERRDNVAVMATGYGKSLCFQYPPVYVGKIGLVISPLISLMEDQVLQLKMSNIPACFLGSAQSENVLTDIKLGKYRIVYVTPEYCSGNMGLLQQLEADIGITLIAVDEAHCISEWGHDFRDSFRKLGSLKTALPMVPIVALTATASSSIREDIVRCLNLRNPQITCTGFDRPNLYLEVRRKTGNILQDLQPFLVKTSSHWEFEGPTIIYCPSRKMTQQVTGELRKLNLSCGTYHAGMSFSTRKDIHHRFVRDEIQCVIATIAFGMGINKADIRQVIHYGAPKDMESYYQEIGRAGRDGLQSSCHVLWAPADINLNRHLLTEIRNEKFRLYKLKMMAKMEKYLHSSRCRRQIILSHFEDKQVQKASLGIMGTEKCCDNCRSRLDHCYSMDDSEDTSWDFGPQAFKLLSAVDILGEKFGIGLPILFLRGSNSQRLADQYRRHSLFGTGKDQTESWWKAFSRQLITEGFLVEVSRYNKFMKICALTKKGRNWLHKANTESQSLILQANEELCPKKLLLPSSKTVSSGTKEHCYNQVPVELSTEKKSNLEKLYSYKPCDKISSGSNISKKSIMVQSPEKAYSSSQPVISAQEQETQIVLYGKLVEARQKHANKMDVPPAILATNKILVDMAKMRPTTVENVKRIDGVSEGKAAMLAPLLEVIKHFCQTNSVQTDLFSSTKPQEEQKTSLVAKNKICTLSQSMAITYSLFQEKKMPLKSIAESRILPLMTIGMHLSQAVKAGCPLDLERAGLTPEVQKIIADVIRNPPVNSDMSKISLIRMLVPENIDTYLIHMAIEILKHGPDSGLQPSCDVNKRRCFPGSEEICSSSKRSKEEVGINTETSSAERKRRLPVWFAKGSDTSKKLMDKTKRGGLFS
#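 Kinetic fluorescence helicase assay: unwinding of a quenched forked DNA duplex (100 nM final) with 2 mM ATP final raises red fluorescence (525/598 nm). Compounds sat 15 min at room temperature with 20 nM WRN beforehand.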
# APE1 inh: inhibitors of human APE1 endonuclease; 350,000 compounds, 0.35% hits; Potency, µM (series often up to 65.8 µM), for the others: at the top dose activity change, negative = inhibition, actives largely listed as inhibitors; recombinant APE1, TAMRA/BHQ-2 abasic DNA cleavage fluorescence; P27695;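 note: plate controls were vehicle for no effect and reference inhibitor for full effect; nearly all actives have a fitted effect of over 55% in size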
#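 APE1 at 0.75 nM preincubated 15 min at room temperature with compound. Reaction then started with 50 nM double-stranded THF-abasic substrate labelled with TAMRA/BHQ-2, and 525/598 nm fluorescence read kinetically. Activity taken as third-minus-first read difference, normalized to DMSO and NSC13755 controls.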
# BLM inh: confirmation of inhibitors of human Bloom syndrome helicase BLM; shares compounds with BLM helicase inh-1; BLM DNA unwinding, fluorescence quenching, biochemical; Potency, µM, without a hit: max response, negative = inhibition, usual class: inhibitors; 220 compounds, 40% hits; AID 2585;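 note: strand separation dequenches TAMRA so unwinding raises red fluorescence; series mostly up to about 69 µM; % is set by controls: 0 for no effect and ±100 for the full control effect; nearly all actives have a fitted effect of over 45% in size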
# RECQ1 inh conf: confirmation of human RECQ1 helicase inhibitors | 610 compounds, 28% hits | Potency, µM (top dose mostly 229 µM), for the others: at the highest dose activity change, negative = inhibition, hits mostly inhibitors | shares compounds with RECQ1 inh-1 | RECQ1 helicase DNA unwinding, fluorescence; note: % is set by controls: 0 for no effect and ±100 for the full control effect; nearly all actives have a fitted effect of over 45% in size
# RECQ1 ADP FP: counter-screen for RECQ1 inhibitors: ADP displacement; shares compounds with RECQ1 inh-1; ADP fluorescence polarization displacement counterscreen; Potency, µM (doses to about 228 µM), without a hit: at the top dose activity change, negative = inhibition, most hits filed as inhibitors; 530 compounds, 27% hits; AID 2711; note: % is set by controls: 0 for no effect and ±100 for the full control effect; nearly all actives have a fitted effect of over 45% in size
# RECQ1 inh-2: confirmation of human RECQ1 helicase inhibitors; shares compounds with RECQ1 inh-1; recombinant RECQ1 DNA unwinding, red fluorescence; Potency, µM (series often up to 119 µM), without a hit: at the top dose activity, negative = inhibition, hits mostly inhibitors; 1,100 compounds, 15% hits; AID 504841; note: % is set by controls: 0 for no effect and ±100 for the full control effect; nearly all actives have a fitted effect of over 50% in size
# WRN helicase inh-2: WRN helicase inhibition, cherry-pick retest. shares compounds with WRN helicase inh-1. WRN helicase DNA unwinding, fluorescence kinetic. Potency, µM (doses to about 57.1 µM), without a hit: top-dose activity, negative = inhibition, actives largely listed as inhibitors. 610 compounds, 63% hits; note: nearly all actives have a fitted effect of over 65% in size
# TO displacement: binds DNA, flagged in WRN inhibitor counterscreen | thiazole orange DNA binding displacement, fluorescence | Potency, µM (doses to about 57.1 µM), inactives show top-dose activity change, negative = inhibition, usual class: inhibitors | shares compounds with WRN helicase inh-1 | 610 compounds, 10% hits;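 note: drop in dye fluorescence marks compound binding to DNA; % is set by controls: 0 for no effect and ±100 for the full control effect; nearly all actives have a fitted effect of over 60% in size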
# BLM helicase inh-2: BLM helicase inhibition, WRN selectivity check | shares compounds with WRN helicase inh-1 | Recombinant BLM helicase DNA unwinding, red fluorescence | Potency, µM (top dose mostly 57.1 µM), for inactives: at the top dose activity change, negative = inhibition, hits mostly inhibitors | 610 compounds, 60% hits; note: nearly all actives have a fitted effect of over 60% in size
# * marks the source's active call; other numbers are inactive results; i = inactive; ? = inconclusive; / = not tested or not shown; [ ] = dose if it differs, or a comment. Unless noted, calls come from the whole dose curve; as a rule, active = well fitted curve in the direction sought with a large enough effect; inconclusive = small, poorly fitted or top-dose-only effect, or another doubt; inactive = no such curve, though single readings can be large; an effect the other way counts as inactive or inconclusive. Potency is the fitted concentration of half-maximal effect.
SMILES,RECQ1 inh-1,TRb-SRC2 inh,TR SRC2 fluor cs,BLM helicase inh-1,WRN helicase inh-1,APE1 inh,RECQ1 inh-2,others
C[C@H](O)[C@@H]1CN2CCc3c([nH]c4ccccc34)[C@@H]2C[C@@H]1N(C)C(=S)NCCc1ccccc1,/,/,/,/,-1%,/,/,
O=C(CCNS(=O)(=O)c1ccc2[nH]c(=O)oc2c1)Nc1ccccc1,/,/,/,1%,-10%,30%,/,
COc1ccc(-n2c(SCC(=O)Nc3nccs3)nnc2-c2ccoc2C)cc1,-14%,2%,-6%,-6%,-5%,-2%,/,RECQ1 inh conf=7%;RECQ1 ADP FP=-12%
COCCCNC(=O)c1ccc2sc(C3=C[C@@H](O)[C@@H](O)[C@@H](CO)O3)nc2c1,/,/,/,/,-21%,/,/,
CCOc1ccccc1CNc1ccc(O)cc1,20µM*,28µM*,?,28µM*,-23%,-19%,1%,BLM inh=-9%;RECQ1 inh conf=10%[114 µM];RECQ1 ADP FP=56µM*
Cc1c(-n2c(SC(C)C(=O)NC(N)=O)nc3ccccc3c2=O)c(=O)n(-c2ccccc2)n1C (stereo unspecified),-2%,-5%,-1%,4%,2%,4%,/,RECQ1 inh conf=1%;RECQ1 ADP FP=5%
COc1ccc(OCCOC(=O)C(C)NS(=O)(=O)c2ccc(NC(C)=O)cc2)cc1 (stereo unspecified),/,/,/,/,-3%,-5%,/,
Cc1nc2ccc(N=NC3=C(O)CC(C)(C)CC3=O)cc2s1,0%,-5%,-5%,0%,-1%,1%,/,
[N-]=[N+]=NC1CC(CO)OC1n1ccc(=O)[nH]c1=O (stereo unspecified),/,/,/,1%,-1%,54%,/,
N[C@@H](CO)c1nnc([C@H](CC(=O)O)NC(=O)C2CCNCC2)o1,2%,1%,-1%,-1%,8%,3%,/,RECQ1 inh conf=-2%;RECQ1 ADP FP=6%
CC(C)CNC(=O)C1Nc2ccccc2C2C=CCC12 (stereo unspecified),/,/,/,/,5%,/,/,
CC(=O)N1N=C(c2ccccc2)OC1c1ccc([N+](=O)[O-])s1 (stereo unspecified),35µM*,-1%,0%,5%,-9%,?,?,
COc1ccc(Br)cc1CNc1ccc(O)cc1,28µM*,8.9µM*,?,20µM*,-12%[57.1 µM],-9%,-12%,BLM inh=-3%
COC1=C(Nc2ccc(O)cc2)C(=O)c2ccccc2C1=O,?,35µM*,?,-10%,-16%,?,-10%,
COc1ncc2nc(-c3ccc(F)cc3)c(=O)n(CCC#N)c2n1,i,/,/,3%,/,13%,/,
COc1ccccc1CNC(=O)COC(=O)c1cc(-c2ccco2)nc2ccccc12,?,-13%,-28%,11µM*,35µM*,11µM*,?,BLM inh=18µM*;WRN helicase inh-2=19µM*;TO displacement=?;BLM helicase inh-2=17µM*
CCNc1ccc(C(=O)OCC(=O)NCCN2C(=O)CSC2=O)cc1[N+](=O)[O-],?,5%,-1%,0%,-1%,3%,5%,
O=C(CSc1nnc(-c2ccccc2)o1)c1nnc(-c2ccccc2)o1,?,9%,-7%,-17%,-22%,2%,-22%,
CN(C)c1ccc(NC(=O)CSc2nc3ccsc3c(=O)n2CCCCCC(=O)O)cc1,/,7%,1%,2%,/,/,/,
CCc1ccc2occ(CC(=O)Nc3c(C(=O)Nc4ccc(Cl)cc4)oc4ccccc34)c2c1,/,-5%,?,-6%,/,/,/,
CCOC(=O)/C(=C\C=C1/Sc2cc(OCC)c(OCC)cc2N1CC)C(C)=O,-15%,0%,8%,-8%,5%,15%,/,
CN(CCc1ccccc1)C(=O)CCc1nnc(Cc2ccc3c(c2)OCO3)o1,/,/,/,-2%,-10%,-9%,/,
Cc1cccc(C)c1NC(=O)CN1C(=O)S/C(=C\c2cccn2-c2cccc(C(=O)O)c2)C1=O,-6%,-1%,0%,-19%,?,-11%,/,
CCCCNC(=O)c1onc(CSc2cccc3ccccc23)c1C(=O)O,6%,0%,-1%,-3%,-1%,1%,/,RECQ1 inh conf=?;RECQ1 ADP FP=-4%
CC(C)=CCc1c(O)ccc2c1OC(c1ccc(O)c(O)c1)CC2=O (stereo unspecified),-22%,-3%,-3%,-7%,-7%,-7%,/,
O=C(O)CN1C(=O)/C(=C/c2ccc(N3CCCCC3)o2)SC1=S,-3%,0%,16%,-3%,4.7µM*,1%,/,WRN helicase inh-2=24µM*;TO displacement=43%;BLM helicase inh-2=24µM*
O=C(/C=C/c1ccc(Br)cc1)c1ccc(NC(=O)c2ccco2)cc1,4µM*,9%,?,-18%,-7%,17%,?,BLM inh=27µM*;RECQ1 inh conf=?

# Bioassay records deposited in PubChem by National Center for Advancing Translational Sciences (NCATS).
